Screening results (PubChem BioAssay)
Tg IFNy HTS: T. gondii growth inhibition under IFN-gamma; hit rate 3.8% among 69,000; activity change, negative = inhibition, % (test concentration not listed); Toxoplasma gondii growth in IFN-gamma-treated host cells; hits give low values; in the data active = activity change below about -70%, passing the limit was not always enough;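 also: host cells are HeLa cells infected with Toxoplasma gondii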
An asterisk follows results filed as active; i = inactive; ! = a repeat was not active. Only a selection was taken, and hits are over-represented in it overall.

SMILES	Tg IFNy HTS
COc1ccccc1-c1cccc(C(=O)N[C@H]2COC[C@@H]2OC)c1	-1
CC(C)c1ccc(S(=O)(=O)N2CCC3(CC2)NCCN=C3NCc2ccc(F)cc2)cc1	-36
CC(C)(C)c1ccc(C(=O)N2CCN(C(=O)c3ccc(C(C)(C)C)cc3)CC2)cc1	-49
FCCN1CCC2(CC1)CC(Nc1ncccn1)c1ccccc1O2 (centres undefined)	10
Cc1ccsc1CN1CCCC(OCc2cccnc2)C1 (centres undefined)	0
COc1ccc(CCNC(=O)Cc2ccccc2)cc1OC	-48
C[C@H]1CCO[C@H]2Cn3cc(C(=O)NCc4ccc(F)cc4F)c(=O)c(O)c3C(=O)N21	41
OCC1(CCc2ccccc2)CCCN(c2ncccn2)C1 (centres undefined)	27
COCCN1C(=O)CCc2cc(NS(=O)(=O)c3ccccc3)ccc21	-27
O=C(NCc1cccnc1)c1ccccc1NS(=O)(=O)c1cccs1	28
COc1ncccc1NC(=O)c1cc(-c2cnc(N3CCCC3)nc2)cn1CC1CC1	-45
Cc1cc(C)c(NC(=O)CN2C(=O)CCc3cc(S(=O)(=O)N4CCC(C)CC4)ccc32)c(C)c1	-31
CC(C)[C@H](O)C(=O)N[C@@H](C)C(=O)N[C@H]1C(=O)N(C)CCc2ccccc21	-6
O=C(Nc1cccc(Cl)c1)Nc1ncc(CCNc2ncnc3ccsc23)s1	-73*
COc1cccc(CCc2ccccc2C(=O)NCC2(O)CCNC2)c1 (centres undefined)	4
Cc1ncc(-c2ccc3c(c2)OCO3)c(-c2cccnc2)n1	1
COC(=O)c1ccccc1NC(=O)N1CCN(Cc2nc(-c3cccc(Cl)c3)oc2C)CC1	0
CNC(=O)c1cc(=O)n(CC(=O)Nc2cccc(C)c2C)c2ccccc12	13
COc1ccc(COc2ccc(Cc3cnc(N)nc3N)cc2OC)cc1	-77*
CSc1cccc(NC(=O)c2nc(Nc3ccccc3)c3ccccc3n2)c1	-5
CC(C)(C)c1ccc(/C=C/C(=O)Nc2ccc3c(c2)OCCO3)cc1	-73*
CCn1c(CC2CCN(CCc3ccccc3)CC2)n[nH]c1=O	-5
COc1ccc(C(=O)N2CCN(c3ncnc4cc(C(C)(C)C)sc34)CC2)cc1OC	-85*
CS(=O)(=O)N1CCOCC2(CCN(CC3CCOC3)CC2)C1 (centres undefined)	-3
Cc1ccc(C(C)CCN2CCC3(CC2)C(=O)N(C2Cc4ccccc4C2)C(=O)N3CC(C)C)o1 (centres undefined)	-35
SMILES	Tg IFNy HTS
C=CCNc1c(C(=O)OC)c(=O)[nH]c2ccc(F)cc12	32
CCN1CCC2(CN(CC(C)C)CC23CCN(C(=O)c2ccc4[nH]ccc4c2)CC3)C1=O (centres undefined)	-2
CCN1c2cc(C)ccc2-n2cccc2C12CCN(C(=O)NC13CC4CC(CC(C4)C1)C3)CC2	88
O=C(c1ccccn1)N1CCC(c2cc(-c3ccccc3Cl)n[nH]2)CC1	-9
Cc1cccc(CN2CCN(Cc3ccc4occc4c3)CC2)c1	-8
COc1cccc2cc(-c3ccccc3)c(=O)oc12	229
O=C(COc1ccccc1)N1CCc2c([nH]c3ccccc23)C1c1ccc(Cl)cc1 (centres undefined)	-70
COc1ccc(CN2CCc3nc(SCc4nc(-c5ccccc5)oc4C)[nH]c(=O)c3C2)cc1	-15
Cn1nc(C(=O)Nc2ccc(N3CCCCC3)c(C(F)(F)F)c2)ccc1=O	-54
CCc1cnc(N2Cc3[nH]nc(C(=O)N(C)C)c3C2)nc1	57
CCN1c2cc(C)ccc2-n2cccc2C12CCN(S(=O)(=O)c1cc(OC)ccc1OC)CC2	-103*
CCCCCCCCCCCC1C(=O)C(=O)CC(=O)C1=O	-82*!
O=C(c1ccc2c(c1)CCC(=O)N2Cc1ccccc1)N1CCN(c2ccc(F)cc2)CC1	-108*
Cc1nc(-c2ccc(F)cc2)sc1CCNC(=O)c1ccc(C(C)(C)C)cc1	-26
CCS(=O)(=O)N1CCC2O[C@@H](COc3cccnc3)CCC21 (some centres undefined)	-3
CCN(CC)CCOc1ccc(/C(=C(\Cl)c2ccccc2)c2ccccc2)cc1	-80*
COc1ccccc1Oc1ccccc1C(=O)O	0
N#CCCSc1ccccc1NC(=O)C(c1ccccc1)C1CCCC1 (centres undefined)	-4
NC(=O)Cc1csc(NC(=O)Cn2nc(C(F)(F)F)c3c2CCCCC3)n1	-2
COc1cccc(C2CCN(c3ncnc4c3CCNC4)C2)c1OC (centres undefined)	-72*
COc1cccc(-c2nc3cnccn3c2NCCC(=O)NC2CCN(C)CC2)c1	-18
O=C(NCCN1CCc2ccccc21)C1CCC(CNC(=O)C2CCOC2)CC1 (centres undefined)	-2
CCOC[C@@H]1CCC2C(CCN2C(=O)CCc2ccccc2)O1 (some centres undefined)	30
O=C(CCc1nnc(CCc2c[nH]c3ccccc23)o1)NC1CCCc2ccccc21 (centres undefined)	7
CCOC(=O)CNC(=O)N1CCC(CCCc2ccccc2)(C(=O)OCC)CC1	-3
SMILES	Tg IFNy HTS
CNC(=O)c1ccc(CN2CC=C(C(C)N(C)C(C)=O)CC2)o1 (centres undefined)	14
COCCC(=O)N1CCC(c2nc(Nc3cccc(F)c3)cc(-c3cccnc3)n2)CC1	-12
CC(=O)NCCc1csc(C2CCCN(C(=O)/C=C/c3ccccc3Cl)C2)n1 (centres undefined)	-6
O=C(Nc1cc(F)cc(F)c1)c1c(O)c2cccnc2n(-c2cccc(F)c2)c1=O	-106*
Cc1cc(N2CCOCC2)nc2ccc(NC(=O)c3cc4ccccc4[nH]3)cc12	4
CN(CC(=O)Nc1ncc(-c2ccc(F)cc2)n1C)S(=O)(=O)c1ccc(F)cc1	-31
CNC(=O)[C@@]12CCC3(CCN(C(=O)NCc4cccc(OC)c4)CC3)[C@H]1CN(C)C2	5
Cc1ccc(-c2nc(Cn3nnc(C(=O)Nc4ccccc4)c3C)c(C)o2)cc1	1
CNC(=O)c1nc2c(s1)CCN(C(=O)NCc1ccccc1)CC2	66
CC1(C)C(=O)C=C[C@@]2(C)C1C=C[C@]1(C)C2CC[C@@]2(C)[C@H](c3ccoc3)OC(=O)[C@H]3O[C@]321 (some centres undefined)	-86*
c1cnc(N2CCC3(CCN(CC4CCOCC4)CC3)C2)nc1	4
O=C(c1ccc(F)cc1)N1CCC2(CCCN2c2ncccn2)CC1	-6
CCc1ccc(OCc2ccccc2C(=O)Nc2ccc3nc(C)cc(N)c3c2)cc1	-74*
COc1ccc(-c2nc(-c3noc4ccc(C(=O)N5CCCN(C)CC5)cc34)co2)cc1	0
NC1=NN=C(c2ccc3c(c2)OCCO3)CS1	-81*
CC(=O)N1C[C@H]2C(=O)NC3(CCN(S(=O)(=O)c4ccc(C)cc4)CC3)[C@H]2C1	36
COc1ccc(CC(=O)Nc2ccc(-c3nc(-c4cc(C)ccc4C)co3)cc2)cc1	-11
Cc1ccc(C)c(S(=O)(=O)N2CCC3(CC2)Nc2cc(F)ccc2-n2cccc23)c1	45
COc1cccc(CC(=O)Nc2ccc(-c3nc(Cn4cccn4)c(C)o3)cc2)c1	-44
COc1cccc(CNC(=O)c2nnn(Cc3nc(-c4ccc(C)cc4)oc3C)c2C)c1	-96*
O=C(NCCc1ccccn1)Nc1nnc(-c2ccc(F)cc2)s1	-5
CC1c2ncc(COCC3CC3)n2CCN1C(=O)N(C)C (centres undefined)	-2
c1ccc(CCNc2nnns2)cc1	-97*
COCc1cc(CNC(=O)[C@@]23CC[C@@](C)(OC2=O)C3(C)C)[nH]n1	-13
O=C(Cc1csc(-c2ccccc2)n1)Nc1ccc(N2CCCS2(=O)=O)cc1	2
Cc1ccc(NC(=O)Cn2c(=O)cc(C(=O)N3CCc4ccccc4C3)c3ccccc32)cc1F	-48
